Experimental data from paper PMC7862700, “An all-to-all approach to the identification of sequence-specific readers for epigenetic DNA modifications on cytosine”.

Experiments:
Assay in all cases: DAPPL (digital affinity profiling via proximity ligation, sequencing); 10 mM Tris-HCl pH 7.5, 50 mM NaCl, 1 mM DTT, 4% glycerol, room temperature, 30 min; GST-TFs on glutathione beads, 16-mer random dsDNA library, 0.1% formaldehyde crosslink after washing; high values mean tight binding
Conditions in all cases: protein: recombinant; tags: N-terminal GST; dsDNA, one strand shown
[1] = target: T1, FLI1 (Homo sapiens, UniProt Q01543 1-452)
T1 sequence: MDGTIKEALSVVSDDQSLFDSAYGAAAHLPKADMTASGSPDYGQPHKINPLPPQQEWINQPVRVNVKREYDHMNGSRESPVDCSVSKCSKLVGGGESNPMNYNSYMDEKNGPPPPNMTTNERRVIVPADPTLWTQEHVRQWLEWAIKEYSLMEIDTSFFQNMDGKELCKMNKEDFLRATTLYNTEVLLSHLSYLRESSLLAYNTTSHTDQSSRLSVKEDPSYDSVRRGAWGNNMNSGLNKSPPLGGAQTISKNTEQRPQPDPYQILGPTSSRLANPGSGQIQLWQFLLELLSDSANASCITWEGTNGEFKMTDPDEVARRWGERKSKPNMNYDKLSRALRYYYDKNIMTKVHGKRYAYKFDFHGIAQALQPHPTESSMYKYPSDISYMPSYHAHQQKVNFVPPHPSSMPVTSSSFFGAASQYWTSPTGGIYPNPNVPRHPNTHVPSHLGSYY
Summary of the method: (§1)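 GST fusions of human transcription factors were expressed in yeast and captured with glutathione beads. Once given DNA barcodes and pooled alongside a tag-only sample, they were incubated for 30 min at room temperature with 200 nmole of a random double-stranded 16-mer DNA library in Tris/NaCl/DTT/glycerol buffer, then washed, crosslinked (0.1% formaldehyde), proximity-ligated, PCR-amplified and sequenced on an Illumina NextSeq500. The binding signal of each hexamer is its read frequency for a factor divided by its frequency for the tag-only sample.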

[2] = target: T2, ELK1 (Homo sapiens, UniProt P19419 1-428)
T2 sequence: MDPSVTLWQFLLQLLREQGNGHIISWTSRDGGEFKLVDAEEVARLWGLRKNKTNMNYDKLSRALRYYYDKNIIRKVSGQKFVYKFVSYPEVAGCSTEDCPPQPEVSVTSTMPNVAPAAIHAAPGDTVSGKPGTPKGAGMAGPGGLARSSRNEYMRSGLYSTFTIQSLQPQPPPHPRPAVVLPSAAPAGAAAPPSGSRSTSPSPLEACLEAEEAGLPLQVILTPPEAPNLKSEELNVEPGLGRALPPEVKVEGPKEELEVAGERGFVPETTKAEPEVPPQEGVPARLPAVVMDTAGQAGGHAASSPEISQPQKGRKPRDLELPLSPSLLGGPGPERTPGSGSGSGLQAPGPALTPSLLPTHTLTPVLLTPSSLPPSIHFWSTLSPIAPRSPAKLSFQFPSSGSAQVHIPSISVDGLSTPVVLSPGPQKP
Summary of the method: as §1

[3] = target: T3, GABPA (Homo sapiens, UniProt Q06546 1-454)
T3 sequence: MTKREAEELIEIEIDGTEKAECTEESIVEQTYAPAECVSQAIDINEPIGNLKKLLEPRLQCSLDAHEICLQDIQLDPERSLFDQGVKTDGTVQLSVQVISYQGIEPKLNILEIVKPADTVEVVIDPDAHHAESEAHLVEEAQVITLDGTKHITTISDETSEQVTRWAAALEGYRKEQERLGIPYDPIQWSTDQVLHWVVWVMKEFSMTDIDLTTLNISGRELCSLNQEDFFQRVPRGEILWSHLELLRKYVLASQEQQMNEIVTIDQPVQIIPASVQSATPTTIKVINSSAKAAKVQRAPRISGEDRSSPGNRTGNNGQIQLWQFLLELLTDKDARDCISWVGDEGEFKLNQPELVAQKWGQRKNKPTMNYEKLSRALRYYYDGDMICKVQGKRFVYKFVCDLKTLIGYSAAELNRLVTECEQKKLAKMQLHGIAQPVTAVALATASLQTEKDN
Summary of the method: as §1

[4] = target: T4, ERG (Homo sapiens, UniProt P11308 1-479)
T4 sequence: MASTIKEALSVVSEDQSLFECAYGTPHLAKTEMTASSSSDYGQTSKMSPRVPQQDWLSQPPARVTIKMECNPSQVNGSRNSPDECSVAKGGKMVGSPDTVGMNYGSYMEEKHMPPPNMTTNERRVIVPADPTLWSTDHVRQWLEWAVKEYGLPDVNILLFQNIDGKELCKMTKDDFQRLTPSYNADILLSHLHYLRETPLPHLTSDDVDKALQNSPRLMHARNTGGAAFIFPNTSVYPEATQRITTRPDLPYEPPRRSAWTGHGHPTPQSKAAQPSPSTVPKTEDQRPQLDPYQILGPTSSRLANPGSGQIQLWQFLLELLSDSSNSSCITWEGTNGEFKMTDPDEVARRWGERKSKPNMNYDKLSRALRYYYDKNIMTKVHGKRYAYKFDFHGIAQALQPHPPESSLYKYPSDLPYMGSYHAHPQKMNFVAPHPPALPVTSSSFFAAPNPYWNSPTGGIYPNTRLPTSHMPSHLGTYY
Summary of the method: as §1

[5] = target: ELF1 (Homo sapiens, UniProt P32519 1-619)
Summary of the method: as §1

[6] = target: T5, EHF (Homo sapiens, UniProt Q9NZC4 1-300)
T5 sequence: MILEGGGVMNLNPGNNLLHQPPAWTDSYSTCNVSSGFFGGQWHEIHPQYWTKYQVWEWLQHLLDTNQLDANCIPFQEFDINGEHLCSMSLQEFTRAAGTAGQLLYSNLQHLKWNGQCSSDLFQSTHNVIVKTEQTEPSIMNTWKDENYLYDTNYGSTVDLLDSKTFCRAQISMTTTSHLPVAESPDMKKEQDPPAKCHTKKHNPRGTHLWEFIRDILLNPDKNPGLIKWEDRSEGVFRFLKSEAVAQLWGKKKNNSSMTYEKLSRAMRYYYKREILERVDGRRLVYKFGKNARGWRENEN
Summary of the method: as §1

[7] = target: SPI1 (Homo sapiens, UniProt P17947 1-270)
Summary of the method: as §1

[8] = target: SPIB (Homo sapiens, UniProt Q01892 1-262)
Summary of the method: as §1

[9] = target: T6, ELK3 (Homo sapiens, UniProt P41970 1-407)
T6 sequence: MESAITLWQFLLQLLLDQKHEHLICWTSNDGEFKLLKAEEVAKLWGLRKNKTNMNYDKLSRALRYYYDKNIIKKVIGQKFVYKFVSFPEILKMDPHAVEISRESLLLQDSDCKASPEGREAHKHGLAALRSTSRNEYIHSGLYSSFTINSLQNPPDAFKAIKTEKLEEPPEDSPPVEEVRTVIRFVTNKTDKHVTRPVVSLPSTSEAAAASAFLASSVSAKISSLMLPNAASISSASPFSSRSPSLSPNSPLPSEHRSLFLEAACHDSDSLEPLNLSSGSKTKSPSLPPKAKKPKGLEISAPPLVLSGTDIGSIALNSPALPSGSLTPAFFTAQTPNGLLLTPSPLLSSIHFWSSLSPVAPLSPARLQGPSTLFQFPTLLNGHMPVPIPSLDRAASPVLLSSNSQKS
Summary of the method: as §1

Sequence of ELF1 (P32519 whole entry): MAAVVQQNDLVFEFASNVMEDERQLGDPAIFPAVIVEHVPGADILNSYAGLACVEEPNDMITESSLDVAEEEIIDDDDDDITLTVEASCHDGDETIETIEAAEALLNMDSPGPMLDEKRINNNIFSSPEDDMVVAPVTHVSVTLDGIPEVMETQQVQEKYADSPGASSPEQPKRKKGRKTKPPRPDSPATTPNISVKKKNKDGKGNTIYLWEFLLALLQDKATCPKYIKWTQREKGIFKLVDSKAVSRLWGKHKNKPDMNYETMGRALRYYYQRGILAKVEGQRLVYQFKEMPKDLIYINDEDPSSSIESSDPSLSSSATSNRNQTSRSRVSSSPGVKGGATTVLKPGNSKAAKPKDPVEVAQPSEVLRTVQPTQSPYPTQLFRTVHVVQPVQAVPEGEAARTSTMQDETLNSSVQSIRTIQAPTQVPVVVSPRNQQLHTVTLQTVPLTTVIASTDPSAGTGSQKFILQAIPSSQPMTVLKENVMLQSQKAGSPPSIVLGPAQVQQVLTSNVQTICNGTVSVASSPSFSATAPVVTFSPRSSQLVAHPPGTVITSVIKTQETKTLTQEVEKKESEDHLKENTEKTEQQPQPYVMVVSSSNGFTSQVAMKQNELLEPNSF
Sequence of SPIB (Q01892 whole entry): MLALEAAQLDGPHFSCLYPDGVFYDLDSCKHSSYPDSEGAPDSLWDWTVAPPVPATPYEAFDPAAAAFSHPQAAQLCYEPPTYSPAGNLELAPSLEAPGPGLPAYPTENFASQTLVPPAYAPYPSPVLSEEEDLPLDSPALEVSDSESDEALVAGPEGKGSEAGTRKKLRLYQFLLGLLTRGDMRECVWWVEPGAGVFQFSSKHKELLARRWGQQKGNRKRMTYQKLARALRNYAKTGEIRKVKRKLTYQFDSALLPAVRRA

## TTTATT
[1]
  binding signal: 1.36 fold enrichment (6-mer frequency, TF over GST control)
[2]
  binding signal: 1.25 fold enrichment (6-mer frequency, TF over GST control)
[3]
  binding signal: 1.24 fold enrichment (6-mer frequency, TF over GST control)
[4]
  binding signal: 1.26 fold enrichment (6-mer frequency, TF over GST control)
[5]
  binding signal: 1.19 fold enrichment (6-mer frequency, TF over GST control)
[6]
  binding signal: 1.31 fold enrichment (6-mer frequency, TF over GST control)
[7]
  binding signal: 1.25 fold enrichment (6-mer frequency, TF over GST control)
[8]
  binding signal: 1.32 fold enrichment (6-mer frequency, TF over GST control)
[9]
  binding signal: 1.31 fold enrichment (6-mer frequency, TF over GST control)
